{"source": "PubChem BioAssay (EPA / NIEHS)", "note": "Records with an inconclusive call do not appear. Calls of active or inactive are those of the source. The calls were made as follows: active = hit-call score of the fitted dose curve at least 0.9, where 1 is the maximum; inconclusive = response in the unintended direction; inactive = score below 0.9."}
{"target": "sheep Cyclooxygenase-1 (Cox1), PTGS1 (gene 443551) (UniProt P05979)", "sequence (P05979 whole entry, looked up)": "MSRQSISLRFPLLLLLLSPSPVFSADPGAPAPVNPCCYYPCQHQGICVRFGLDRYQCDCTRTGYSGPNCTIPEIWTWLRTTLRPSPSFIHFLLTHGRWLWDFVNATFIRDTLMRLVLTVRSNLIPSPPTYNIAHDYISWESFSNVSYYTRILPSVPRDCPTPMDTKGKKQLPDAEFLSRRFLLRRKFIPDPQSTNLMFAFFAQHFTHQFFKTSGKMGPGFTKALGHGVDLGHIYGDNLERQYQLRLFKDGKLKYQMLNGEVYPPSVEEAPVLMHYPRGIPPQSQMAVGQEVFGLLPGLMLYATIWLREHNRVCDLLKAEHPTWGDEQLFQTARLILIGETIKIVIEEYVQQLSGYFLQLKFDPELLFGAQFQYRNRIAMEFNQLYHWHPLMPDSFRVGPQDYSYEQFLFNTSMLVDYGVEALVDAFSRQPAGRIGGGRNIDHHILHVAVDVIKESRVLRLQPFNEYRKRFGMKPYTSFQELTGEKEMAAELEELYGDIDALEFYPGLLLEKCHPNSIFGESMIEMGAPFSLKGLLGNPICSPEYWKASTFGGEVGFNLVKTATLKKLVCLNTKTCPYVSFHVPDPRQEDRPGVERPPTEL", "assay": "NVS_ENZ_oCOX1: NovaScreen (NVS) Enzymatic Assay for sheep Cyclooxygenase-1 (Cox1) (AID 2283239);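 also: actives reduce cyclooxygenase activity so potencies are for inhibitors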", "procedure": "NVS_ENZ_oCOX1 is a biochemical, single-readout assay that uses extracted gene-proteins from Ovine seminal vesicles in a tissue-based cell-free assay. Measurements were taken 0.66 hour after chemical dosing in a 96-well plate.NVS_ENZ_oCOX1 is one of one assay component(s) measured or calculated from the NVS_ENZ_oCOX1 assay. It is designed to make measurements of enzyme activity, a form of enzyme reporter, as detected with absorbance signals by Colorimetric technology.Data from the assay component NVS_ENZ_oCOX1 was analyzed into 1 assay endpoint. This assay endpoint, NVS_ENZ_oCOX1, was analyzed in the positive analysis fitting direction relative to DMSO as the negative control and baseline of activity. Using a type of enzyme reporter, loss-of-signal activity can be used to understand changes in the enzymatic activity as they relate to the gene PTGS1. Furthermore, this assay endpoint can be referred to as a primary readout, because this assay has produced multiple assay endpoints where this one serves a enzymatic activity function. To generalize the intended target to other relatable targets, this assay endpoint is annotated to the oxidoreductase intended target family, where the subfamily is cyclooxygenase.\nBinding assays used specific radioligands (tritiated, iodinated) with non-radioactive competitive displacement ligands in agonist or antagonist protocols (as indicated) and various reference compounds and inhibitors to titrate specific binding to receptors and transporters. Most enzyme assays (CYPs, kinases, phosphatases, proteases, HDACs) used recombinant protein and specific substrates (fluorescence mostly, some colorimetric and radioactive) and inhibitors, followed by a biochemical separation of substrate and product. All assays for the biochemical HTS were initially run in duplicate at a single concentration (10 uM for CYP450 assays and 25 uM for all others). […] Each assay was run with positive and negative controls, and concurrent controls on every plate. The follow-up (secondary) screen tested active chemical-pairs in concentration series, as well as a few additional assays not tested in the primary screen, some selected negative inactives, and several cases re-run in the concentration series for confirmatory purposes."}
{"compound": "Oc1c(Cl)cc(Cl)c(Cl)c1Cl", "outcome": "inactive"}
{"compound": "Nc1nc(N)nc(-c2ccccc2)n1", "outcome": "inactive"}
{"compound": "Oc1ccc(/C=C/c2cc(O)cc(O)c2)cc1", "AC50": "7.5 µM (active)"}
{"compound": "CC(=O)OC(C)c1ccccc1", "note": "(centres undefined)", "outcome": "inactive"}
{"compound": "Cc1c(O)cccc1O", "AC50": "5.06 µM (active)"}
{"compound": "CCc1occc(=O)c1O", "AC50": "0.243 µM (active)"}
{"compound": "C=CCCCCCCCCC=O", "outcome": "inactive"}
{"compound": "CC1=C(O)C(=O)C(C)O1", "note": "(centres undefined)", "outcome": "inactive"}
{"compound": "Nc1cccc(N)n1", "outcome": "inactive"}
{"compound": "COC(OC)(C(=O)c1ccccc1)c1ccccc1", "outcome": "inactive"}
{"compound": "CCCCCC1=CCCC1=O", "AC50": "25 µM (active)"}
{"compound": "NNS(=O)(=O)c1ccc(Oc2ccc(S(=O)(=O)NN)cc2)cc1", "outcome": "inactive"}
{"compound": "COc1ccc(C(=O)/C(Br)=C\\C(=O)O)cc1", "AC50": "25 µM (active)"}
{"compound": "CCCCCCCCCCCC(C)=O", "AC50": "31.9 µM (active)"}
